High-throughput results as filed in PubChem BioAssay.
A selection: hits, their analogues and other compounds. The true share with any hit is near 21%.
NS1 function inh – qHTS Assay for Inhibitors of Influenza NS1 Protein Function; Potency, µM (doses to about 46.1 µM), for the others: top-dose activity, positive = more growth; AID 2326, 2010; 270,000 compounds, 0.4% hits; note: potency is the fitted concentration of half-maximal effect; actives are rising curves; nearly all actives have a fitted effect of over 50% in size
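Growth recovery, yeast-based: influenza A NS1 expressed in S. cerevisiae causes slow growth, and suppressors are detected by OD600. The parent strain without NS1 is used as positive control.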
Pf growth 48h – Primary qHTS for delayed death inhibitors of the malarial parasite plastid, 48 hour incubation. P. falciparum luciferase growth in erythrocytes, 48 h. Potency, µM (highest dose often 28.7 µM), for inactives: top-dose activity change, negative = inhibition, usual class: inhibitors. 310,000 compounds, 5.9% hits. AID 504832, 2011; active = well fitted inhibition curve with a large enough effect; inconclusive = small, poorly fitted or top-dose-only effect, or another doubt; inactive = no such curve, though single readings can be large or run the other way; note: potency is the fitted concentration of half-maximal effect; % is set by controls: 0 for no effect and ±100 for the full control effect
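A one-generation exposure of luciferase-tagged malaria parasites in RPMI 1640/Albumax erythrocyte culture, 37 C and 5% CO2. Inhibition is inferred from decreased luminescence after adding detection reagent.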
Shiga inhibitor – A qHTS for Small Molecule Inhibitors of Shiga Toxin. AID 2315, 2010. inhibition, % at 38.7 µM. 290,000 compounds, 9.2% hits. Vero cells, Shiga toxin protein synthesis inhibition reporter; in the data active = inhibition mostly above about 28%, no sharp cut-off; inactive = mostly below about 43%; note: 0% is about no effect
Cycloheximide cs – Cycloheximide Counterscreen for Small Molecule Inhibitors of Shiga Toxin; cell reporter, cycloheximide protein synthesis inhibition counterscreen; max response, %; 300,000 compounds, 12% hits; in the data active = max response mostly above about 13%, no sharp cut-off; inactive = mostly below about 14%; note: read at 38.3 µM for the half of the compounds with a filed dose; 0% is about no effect
SARS PLP yeast – qHTS of Yeast-based Assay for SARS-CoV PLP; S. cerevisiae expressing SARS-CoV PLpro, growth rescue; Potency, µM (titrated, usually from 32.9 µM), for inactives: at the highest dose activity, positive = growth rescue, hits mostly activators; 330,000 compounds, 0.19% hits; AID 485353, 2010; note: potency is the fitted concentration of half-maximal effect; 0% is about no effect; nearly all actives have a fitted effect of over 55% in size
Pf growth 96h – Primary qHTS for delayed death inhibitors of the malarial parasite plastid, 96 hour incubation; Potency, µM (top dose mostly 28.7 µM), without a hit: top-dose activity change, negative = inhibition, usual class: inhibitors; AID 504834, 2011; P. falciparum luciferase reporter growth, 96 h; 320,000 compounds, 6.9% hits; active = well fitted inhibition curve with a large enough effect; inconclusive = small, poorly fitted or top-dose-only effect, or another doubt; inactive = no such curve, though single readings can be large or run the other way; note: potency is the fitted concentration of half-maximal effect; % is set by controls: 0 for no effect and ±100 for the full control effect
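P. falciparum expressing integrated firefly luciferase grown in erythrocytes (2% hematocrit, 0.05% parasitemia final) with compounds for 96 hours at 37 C, 5% CO2. Growth inhibition read as loss of luminescence after adding luciferase detection reagent.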
* marks the source's active call; other numbers are inactive results; ? = inconclusive; / = no result shown; ! = not active in a repeat; [ ] = another dose, or the depositor's remark. Unless noted, calls come from the whole dose curve.

SMILES | NS1 function inh | Pf growth 48h | Shiga inhibitor | Cycloheximide cs | SARS PLP yeast | Pf growth 96h
COc1cccc(NC(=O)c2cc3cccc(OC)c3o/c2=N\O)c1 | 6% | 185% | 109* | 81* | -2% | 36%
Cc1cc(C)nc(NNS(=O)(=O)c2c(F)cc(F)cc2Br)n1 | / | / | / | / | 2% | /
CN(CCc1ccccn1)C(=O)CCC1CCCN(C(=O)c2ccsc2)C1 (stereo unspecified) | 1% | 43% | 3 | 1 | 0% | 10µM*
Cn1c(CO)cnc1SCc1ccc([N+](=O)[O-])cc1 | 3% | 31% | 5 | 6 | 1% | 3%
COc1ccc2nc(NC(=O)CSc3cn[nH]n3)sc2c1 | 5% | 99% | 66* | 43* | 12% | 43%
CCN(CC)c1cc(-c2ccccc2)ncn1 | -7% | 4% | -1 | 9 | 5% | 0%
Cc1ccc(NC(=O)C(=S)NCc2ccco2)cc1 | 14% | 76% | 38 | 38* | 3% | 92%
CC(NC(=O)Nc1ccc(Cl)cc1)c1ccc2c(c1)OCO2 (stereo unspecified) | 6% | -21% | -4 | 5 | 6% | 180%
COc1ccc(NC(=O)C2CCCN(c3nc(C)cc(C)n3)C2)cc1 (stereo unspecified) | 2% | -4% | -5 | 6 | -1% | 3%
CCCCC(O)(c1ccc(OC)cc1)C(CN1CCOCC1)c1ccccc1 (stereo unspecified) | 3% | / | -6 | -3 | -2% | 24%
O=C(Nc1ccc(Br)cc1)N1CCCC(O)C1 (stereo unspecified) | / | 128% | 70 | 24* | 1% | 26%
CC(=O)c1oc2ccccc2c1N | 2% | 19% | -2 | 0 | 6% | 85%
O=C(Oc1ccc(OC(=O)C2CCC2)cc1)C1CCC1 | -4% | -15% | -14 | -1 | -17% | -5%
CCOC(=O)[C@H]1[C@H]2COc3ccc(Br)cc3[C@@H]2N2C(=O)CN(Cc3ccc(C)cc3)C(=O)[C@@]12C | / | 15µM* | / | / | -1% | ?
S=c1[nH]c(-c2ccccc2)cn1/N=C/c1ccccc1Br | / | ? | 35 | 27* | -4% | ?
COc1ccc(-c2cc(C(=O)Nc3cc(OC)cc(C(=O)Nc4cccc(C(F)(F)F)c4)c3)[nH]n2)cc1 | 5% | 1.9µM* | 16 | 2 | -3% | 1.3µM*
CC(=O)N1CCN(S(=O)(=O)c2ccc(C)cc2)C1C (stereo unspecified) | / | 4% | / | / | / | -49%
COc1ccc(C(=O)NC2CCN(C(=O)Nc3ccccc3Cl)CC2)cc1 | / | ? | 20 | 8 | -1% | 13%
CCn1c(SCC(=O)n2c(C)c(C)c3ccccc32)nnc1-c1ccco1 | -24% | 4% | 30 | -5 | 3% | 6.6µM*
CC(=O)Nc1ccc2c(c1)nc(CCNC(=O)c1ccco1)n2C | -10% | 12% | -3 | -3 | -4% | 8%
C=CCNC(=S)NNC(=O)Cn1c(-c2ccccc2)cc(=O)n2ncnc12 | 0% | 12% | 8 | -1 | 4% | 7%
Cc1ccc(S(=O)(=O)N2CCN(Cc3csc(C)n3)CC2)cc1 | -2% | 14% | -9 | -1 | -2% | 32%
COc1ccccc1C(CCNCc1ccc(N(C)C)cc1)c1ccc(OC(C)C)cc1 (stereo unspecified) | 3% | 8.3µM* | -14 | -10 | -2% | 13µM*
O=C(NC1CCCCC1)C1CCN(c2ncccn2)CC1 | 8% | 28% | -8 | -3 | 3% | 14%
COc1cccc(/C=N/Nc2nc(Nc3ccc([N+](=O)[O-])cc3)nc(N3CCCC3)n2)c1O | / | ? | 28 | 11 | ? | 40%
SMILES | NS1 function inh | Pf growth 48h | Shiga inhibitor | Cycloheximide cs | SARS PLP yeast | Pf growth 96h
Cc1noc2ncnc(Sc3c(Cl)cccc3Cl)c12 | 2% | / | -16 | -1 | -1% | 2.3µM*
COc1ccc2c(Cl)c(C(=O)N/N=C3\CCCC(=O)C3)sc2c1 | 31% | ? | 47* | 14 | -2% | ?
CCCCS(=O)(=O)c1sc2nc3c(cc2c1N)CCCC3 | -15% | -11% | 79 | 2 | -7% | ?
Cc1c(C(=O)NC(C(C)C)C(C)C)cccc1[N+](=O)[O-] | 4% | 14% | -1 | -1 | -7% | 14%
CCOC(=O)c1ccc(NC(=O)C(CC)(CC)C(=O)OCC)cc1 | -35% | 8.3µM* | -10 | -5 | -3% | /
Cc1nc(Cc2nnc(SC(C)C(=O)Nc3cccc(C#N)c3)o2)cs1 (stereo unspecified) | / | 16% | / | / | -9% | 3%
Cc1ccc(C(=O)N2CCN(S(=O)(=O)c3ccccc3)CC2)s1 | / | ? | / | / | -7% | ?
CCC(=O)N1CCc2cc(Br)cc(S(=O)(=O)CCC(=O)NCC3CCCO3)c21 (stereo unspecified) | -5% | ? | 3 | -3 | -3% | ?
COC(=O)c1ccc(CNCC(=O)Nc2ccc(C(=O)OC)cc2)cc1 | 4% | ? | -11 | 4 | 14% | 0.93µM*
COc1cccc(CNS(=O)(=O)c2ccc3c(c2)oc(=O)n3C)c1 | 4% | 5% | -16 | 8 | 3% | -11%
CC(=O)NCCNC(=O)c1cccc(NS(=O)(=O)c2ccc3c(c2)OCCO3)c1 | / | -22% | / | / | -1% | 3%
CC(=O)NCCOC(=O)Nc1cccnc1 | 6% | 1.9µM* | 22 | -4 | 0% | 24%
CC(C)c1cc(=O)n2c(nc3ccccc32)[nH]1 | -24% | -12% | 27 | 13* | -4% | ?
O=C1NCC(c2ccccc2)C1C(=O)N/N=C/c1ccc(Cl)s1 (stereo unspecified) | 0% | -29% | -1 | 2 | 0% | 7.4µM*
C[C@H](NC(=O)c1nc[nH]c1C(=O)NCCCCCNC(=O)OC(C)(C)C)C(=O)OC(C)(C)C | 1% | ? | 57* | 31* | -1% | ?
Cc1ccn2cc(-c3ccc4c(c3)NC(=O)CO4)nc2c1 | / | 313% | 75* | 32 | -2% | 182%
Cc1ccc2oc(-c3cccc(NC(=S)NC(=O)c4cccs4)c3)nc2c1 | 3% | 141% | 24* | 41* | 4% | -21%
COCCCNc1nc2cc(OC)c(OC)cc2c2nc(-c3ccccc3)nn12 | 0% | 0.29µM* | -6 | 6 | -1% | -2%
CCn1c(SCC(=O)c2ccc(O)c(O)c2)nnc1-c1ccc(C)cc1 | 10% | ? | -6 | 0 | -2% | -28%
O=C1N=C(N2CCCC2)S/C1=C\c1ccccc1 | -5% | 15µM* | 39 | 6 | -7% | ?
CN1C2CCC1CC(OC(c1ccccc1)c1ccccc1)C2 (stereo unspecified) | -4% | 12µM* | -8 | -3 | 1% | 9.5µM*!
Cc1onc(-c2ccccc2)c1C(=O)OCCOc1ccc([N+](=O)[O-])cc1[N+](=O)[O-] | 2% | / | 21 | -2 | -2% | 4.1µM*
NC(=O)C1(N2CCCCC2)CCN(C(=S)Nc2cccc(Cl)c2)CC1 | 1% | -5% | 2 | 1 | 13% | 28%
C1CCN=C(Nc2nc3c(s2)CCCC3)CC1 | -4% | 80% | 120* | 39* | 1% | ?
O=C1NN(c2cccc(Br)c2)C(=O)/C1=C\c1ccc(N2CCOCC2)cc1 | 1% | 24% | -17 | -2 | 1% | ?
